Drawing on PubChem BioAssay (EPA / NIEHS), this text covers outcome and AC50 for seven molecules.

Calls of active or inactive are those of the source. The calls were made as follows: active = hit-call score of the fitted dose curve at least 0.9, where 1 is the maximum; inactive = score below 0.9.

Test [1] is described as follows: ATG_ISRE_CIS: Attagene CIS-FACTORIAL HepG2 Assay for human Interferon Regulatory Factor 1 (IRF1) binding to an Interferon-Stimulated Response Element (ISRE) (AID 2282948). To be noted: HepG2 ISRE cis-reporter (Attagene), mRNA transcription readout; actives raise or lower the signal. In outline: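 Signal reflects induction or loss of ISRE-linked reporter mRNA in transiently transfected HepG2 cells after a 24 h treatment, detected by fluorescent RT-PCR fragments on capillary electrophoresis and normalised to DMSO.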

The nature of test [2]: ATG_M_32_CIS: Attagene CIS-FACTORIAL HepG2 Assay for M32 Transcription Factor (Internal Marker) (AID 2282949).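 Also: background control marker of the multiplexed CIS panel rather than a real target.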 To be noted: HepG2 Attagene cis-factorial M32 reporter, mRNA; actives raise or lower the signal. In a few lines:
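Using DMSO as baseline, bidirectional curve fits were applied to reporter mRNA signals. These came from transiently transfected HepG2 cells exposed for 24 h, with RNA analysed by RT-PCR, FAM primer extension, HpaI digestion and CE.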

Test [3] addresses Hypoxia-inducible factor 1-alpha (Homo sapiens) (UniProt Q16665). The test can be described thus: ATG_HIF1a_CIS: Attagene CIS-FACTORIAL HepG2 Assay for human Hypoxia Inducible Factor 1 (HIF1A) (AID 2282951). To be noted: HepG2 Attagene cis-factorial HIF1a reporter transcription; actives raise or lower the signal. In outline: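 Activity is fitted in both directions relative to DMSO. Reporter transcripts are read by RT-PCR, fluorescent primer extension and capillary electrophoresis after 24 h chemical treatment. The cells are HepG2 carrying transiently transfected cis-element-driven reporter units responding to endogenous factors.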

Test [4] concerns the target Hepatocyte nuclear factor 6 (Homo sapiens) (UniProt Q9UBC0). The test can be described thus: ATG_HNF6_CIS: Attagene CIS-FACTORIAL HepG2 Assay for human Hepatocyte Nuclear Factor 6 (HNF6) (AID 2282952). To be noted: HepG2 Attagene cis-factorial HNF6 reporter transcription; actives raise or lower the signal. In a few lines:
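Using cis-element reporters in HepG2 liver cells, the assay tracks endogenous factor-driven transcription 24 h post-dosing. Signal comes from 6-FAM-labelled, HpaI-digested RT-PCR fragments, with gain or loss scored against DMSO.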

The target in test [5] is Heat shock factor protein 1 (Homo sapiens) (UniProt Q00613). The test can be described thus: ATG_HSE_CIS: Attagene CIS-FACTORIAL HepG2 Assay for human Heat Shock Transcription Factor 1 (HSE) (AID 2282953). To be noted: HepG2 HSE cis-reporter, Attagene RNA transcription; actives raise or lower the signal. In a few lines:
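HepG2 cells transfected with cis-promoter reporter units sensing endogenous transcription factor activity; reporter mRNA quantified 24 h post-dose by RT-PCR and capillary electrophoresis of 6-FAM-labelled products. Bidirectional fitting against DMSO.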

Test [6] can be described thus: ATG_MRE_CIS: Attagene CIS-FACTORIAL HepG2 Assay for human Metal Responsive Element (MRE) (AID 2282954). To be noted: HepG2 MRE cis-reporter transcription, Attagene multiplex; actives raise or lower the signal. In outline:
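Readout: capillary electrophoresis of 6-FAM-labelled, HpaI-digested RT-PCR reporter products. System: HepG2 cells carrying transient multiplexed cis reporters, dosed 24 h. Analysis: bidirectional fit, DMSO baseline.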

The target of test [7] is Paired box protein Pax-6 (Homo sapiens) (UniProt P26367). Kind of test: ATG_Pax6_CIS: Attagene CIS-FACTORIAL HepG2 Assay for human Paired Box 6 (PAX6) (AID 2282956). To be noted: HepG2 CIS-FACTORIAL PAX6 reporter transcription, RNA readout; actives raise or lower the signal. In a few lines: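 Values derive from bidirectional curve fitting of reporter mRNA signal relative to DMSO. HepG2 cells bearing transfected cis-regulated MRTUs were exposed for 24 h; transcripts were read by RT-PCR and capillary electrophoresis.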

Test [8] can be described thus: ATG_PXRE_CIS: Attagene CIS-FACTORIAL HepG2 Assay for human Pregnane X Receptor Element (PXRE) (AID 2282957). To be noted: HepG2 Attagene CIS-FACTORIAL PXRE reporter, mRNA; actives raise or lower the signal. In a few lines: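 Using HepG2 transfected with multiple reporter transcription units, endogenous factor-driven transcription was scored as reporter mRNA after 24 h exposure.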

A short description of test [9]: ATG_RORE_CIS: Attagene CIS-FACTORIAL HepG2 Assay for human RAR-related Orphan Receptor Element (RORE) (AID 2282959). To be noted: HepG2 Attagene cis-factorial RORE reporter, mRNA; actives raise or lower the signal. In a few lines: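 RORE reporter transcripts reflecting endogenous factor activity were read after 24 h compound exposure of transfected HepG2 cells, using reverse transcription, PCR, fluorescent labelling and capillary electrophoresis sizing. Gain or loss fitted against DMSO.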

Test [10] is described as follows: ATG_Sox_CIS: Attagene CIS-FACTORIAL HepG2 Assay for human SRY-box transcription factor (SOX) (AID 2282960). To be noted: HepG2 Attagene cis-factorial SOX reporter, mRNA; actives raise or lower the signal. In outline: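 Reporter transcripts, measured by RT-PCR and capillary electrophoresis of labelled fragments, report endogenous SOX transcription factor activity. Transiently transfected human HepG2 cells receive chemical for 24 h; changes in either direction are fitted relative to DMSO.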

The target of test [11] is Transcription factor Sp1 (Homo sapiens) (UniProt P08047). Kind of test: ATG_Sp1_CIS: Attagene CIS-FACTORIAL HepG2 Assay for human Specificity Protein 1 (Sp1) (AID 2282961). To be noted: HepG2 Sp1 cis-reporter transcription, actives raise or lower the signal. In a few lines: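 Read-out is reporter transcript level, measured by RT-PCR and fluorescent capillary electrophoresis after 24 h chemical treatment. System: transiently transfected HepG2 cells reporting endogenous transcription factor activity; gain or loss fitted against DMSO baseline.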

The nature of test [12]: ATG_SREBP_CIS: Attagene CIS-FACTORIAL HepG2 Assay for human Sterol Regulatory Element Binding (SREBP) (AID 2282962). To be noted: HepG2 Attagene cis-factorial SREBP reporter, mRNA; actives raise or lower the signal. In outline: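 Values derive from bidirectional curve fitting with DMSO as baseline. The underlying measurement is reporter mRNA from cis-element-regulated units in transiently transfected HepG2, quantified by RT-PCR and capillary electrophoresis after 24 h exposure.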

The target of test [13] is Signal transducer and activator of transcription 3 (Homo sapiens) (UniProt P40763). Kind of test: ATG_STAT3_CIS: Attagene CIS-FACTORIAL HepG2 Assay for human Signal Transducer and Activator of Transcription 3 (STAT3) (AID 2282963). To be noted: HepG2, Attagene cis-factorial STAT3 reporter transcription; actives raise or lower the signal. In outline:
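Uses human liver HepG2 transiently carrying cis-regulated reporter transcription units. Following 24 h dosing, reporter mRNA induction was detected by RT-PCR and capillary electrophoresis, analysed bidirectionally versus DMSO.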

Test [14] is described as follows: ATG_TA_CIS: Attagene CIS-FACTORIAL HepG2 Assay for human TA Basal Promoter (AID 2282964). To be noted: HepG2 Attagene CIS-factorial TA basal promoter reporter; actives raise or lower the signal. In outline: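 HepG2 cells transiently transfected with multiple reporter units under cis promoter elements, reporting endogenous transcription factor activity; this endpoint tracks the TA basal promoter as background control. Reporter mRNA after 24 h dosing measured by RT-PCR/capillary electrophoresis; bidirectional fits versus DMSO.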

Test [15] can be described thus: ATG_TCF_b_cat_CIS: Attagene CIS-FACTORIAL HepG2 Assay for human T-Cell-Factor with beta-catenin (TCF/b-cat) (AID 2282965). To be noted: HepG2 TCF/beta-catenin cis-reporter transcription, actives raise or lower the signal. In outline:
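In this cis-format system, transfected HepG2 cells report endogenous transcription factor activity. Readout after 24 h exposure is reporter transcript abundance from RT-PCR and capillary electrophoresis, analysed for gain or loss of signal versus DMSO.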

Test [16] in a line: ATG_GRE_CIS: Attagene CIS-FACTORIAL HepG2 Assay for human Glucocorticoid Response Elements (GRE) (AID 2282947). To be noted: HepG2 GRE cis-reporter, Attagene multiplex mRNA; actives raise or lower the signal. In a few lines: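 HepG2, transient cis-reporter transfection, 24 h. Reporter mRNA: RT-PCR then CE, fluorescence. Fit both directions vs DMSO.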
Test [17] can be described thus: ATG_PBREM_CIS: Attagene CIS-FACTORIAL HepG2 Assay for human Phenobarbital-responsive Enhancer Module (PBREM) (AID 2282955). To be noted: HepG2 PBREM cis-reporter, Attagene multiplexed transcription; actives raise or lower the signal. In outline: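 Endogenous transcription factor activity was read from reporter transcripts in transiently transfected human HepG2 liver cells after 24 h dosing. RT-PCR products were fluorescently labelled, HpaI-cut and sized by capillary electrophoresis; activity fitted bidirectionally against DMSO baseline.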

Test [18] is described as follows: ATG_M_06_CIS: Attagene CIS-FACTORIAL HepG2 Assay for M06 Transcription Factor (Internal Marker) (AID 2282950). To be noted: HepG2 Attagene CIS-FACTORIAL M06 internal marker reporter; actives raise or lower the signal. In a few lines:
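Internal background marker within multiplexed cis-reporter HepG2 system. Cells transiently transfected, dosed 24 h; reporter mRNA measured by RT-PCR, HpaI digestion and capillary electrophoresis. Bidirectional fit relative to DMSO.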

A short description of test [19]: ATG_PPRE_CIS: Attagene CIS-FACTORIAL HepG2 Assay for human Peroxisome Proliferator-activated Response Element (PPRE) (AID 2282958). To be noted: HepG2 PPRE cis-element reporter, Attagene transcription factor profiling; actives raise or lower the signal. In outline: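 Endogenous PPRE-driven transcription is measured in HepG2 cells carrying transfected multi-reporter constructs. Reporter transcripts are quantified by RT-PCR, HpaI digestion and capillary electrophoresis 24 h after dosing. DMSO baseline, bidirectional fit.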

Chain of Hypoxia-inducible factor 1-alpha (Homo sapiens) (Q16665 whole entry, looked up): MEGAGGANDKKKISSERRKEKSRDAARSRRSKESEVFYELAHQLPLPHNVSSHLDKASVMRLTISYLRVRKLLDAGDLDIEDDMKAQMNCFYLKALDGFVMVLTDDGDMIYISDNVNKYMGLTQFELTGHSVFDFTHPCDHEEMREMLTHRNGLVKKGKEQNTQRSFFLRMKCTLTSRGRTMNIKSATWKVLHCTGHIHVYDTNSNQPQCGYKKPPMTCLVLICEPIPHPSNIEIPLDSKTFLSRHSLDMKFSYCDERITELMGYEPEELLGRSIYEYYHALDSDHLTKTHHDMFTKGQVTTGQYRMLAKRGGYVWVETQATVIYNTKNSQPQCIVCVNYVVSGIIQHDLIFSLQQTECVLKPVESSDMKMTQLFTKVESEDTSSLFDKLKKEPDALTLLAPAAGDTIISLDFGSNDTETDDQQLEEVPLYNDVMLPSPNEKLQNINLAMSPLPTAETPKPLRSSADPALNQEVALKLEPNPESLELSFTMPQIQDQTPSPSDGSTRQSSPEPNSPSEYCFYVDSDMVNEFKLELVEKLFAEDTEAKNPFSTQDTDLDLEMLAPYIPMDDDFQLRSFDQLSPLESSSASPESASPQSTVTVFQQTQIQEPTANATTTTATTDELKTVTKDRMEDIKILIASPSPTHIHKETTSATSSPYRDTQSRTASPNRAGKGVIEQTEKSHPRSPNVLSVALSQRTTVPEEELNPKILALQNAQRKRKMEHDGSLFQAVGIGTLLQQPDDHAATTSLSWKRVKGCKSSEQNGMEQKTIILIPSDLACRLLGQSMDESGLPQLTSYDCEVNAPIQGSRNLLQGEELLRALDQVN
Chain of Transcription factor Sp1 (Homo sapiens) (P08047 whole entry, looked up): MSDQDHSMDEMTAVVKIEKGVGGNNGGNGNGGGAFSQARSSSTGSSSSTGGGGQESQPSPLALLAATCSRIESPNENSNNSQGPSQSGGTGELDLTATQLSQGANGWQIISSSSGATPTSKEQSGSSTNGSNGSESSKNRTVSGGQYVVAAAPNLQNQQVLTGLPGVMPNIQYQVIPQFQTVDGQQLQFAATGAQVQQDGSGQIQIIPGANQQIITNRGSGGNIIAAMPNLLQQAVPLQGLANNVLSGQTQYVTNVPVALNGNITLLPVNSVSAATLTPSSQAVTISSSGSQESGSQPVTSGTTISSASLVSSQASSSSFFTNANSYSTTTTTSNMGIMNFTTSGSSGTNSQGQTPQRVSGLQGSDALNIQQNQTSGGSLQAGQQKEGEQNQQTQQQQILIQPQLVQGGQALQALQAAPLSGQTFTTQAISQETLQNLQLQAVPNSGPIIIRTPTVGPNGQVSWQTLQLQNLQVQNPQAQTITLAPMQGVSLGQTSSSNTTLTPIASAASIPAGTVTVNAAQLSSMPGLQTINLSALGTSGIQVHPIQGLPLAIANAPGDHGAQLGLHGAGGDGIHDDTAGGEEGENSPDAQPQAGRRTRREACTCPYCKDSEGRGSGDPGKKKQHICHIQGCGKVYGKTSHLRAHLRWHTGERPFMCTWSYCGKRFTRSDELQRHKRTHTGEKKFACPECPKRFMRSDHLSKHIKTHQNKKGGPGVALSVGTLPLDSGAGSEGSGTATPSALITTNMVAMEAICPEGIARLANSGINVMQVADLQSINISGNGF
Chain of Heat shock factor protein 1 (Homo sapiens) (Q00613 whole entry, looked up): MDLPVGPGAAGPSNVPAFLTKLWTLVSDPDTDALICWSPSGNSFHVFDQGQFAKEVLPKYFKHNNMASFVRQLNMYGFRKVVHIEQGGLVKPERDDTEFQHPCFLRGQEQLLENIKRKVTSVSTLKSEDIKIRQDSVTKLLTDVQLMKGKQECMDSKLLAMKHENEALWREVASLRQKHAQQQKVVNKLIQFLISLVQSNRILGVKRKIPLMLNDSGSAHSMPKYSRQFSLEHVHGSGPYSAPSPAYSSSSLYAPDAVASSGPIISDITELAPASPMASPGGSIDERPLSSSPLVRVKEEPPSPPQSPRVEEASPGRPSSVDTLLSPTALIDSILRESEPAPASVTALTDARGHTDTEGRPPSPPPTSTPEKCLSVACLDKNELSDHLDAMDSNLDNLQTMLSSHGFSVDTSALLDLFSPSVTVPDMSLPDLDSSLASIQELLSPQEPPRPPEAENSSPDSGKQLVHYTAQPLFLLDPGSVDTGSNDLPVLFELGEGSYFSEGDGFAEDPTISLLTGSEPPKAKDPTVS
Chain of Paired box protein Pax-6 (Homo sapiens) (P26367 whole entry, looked up): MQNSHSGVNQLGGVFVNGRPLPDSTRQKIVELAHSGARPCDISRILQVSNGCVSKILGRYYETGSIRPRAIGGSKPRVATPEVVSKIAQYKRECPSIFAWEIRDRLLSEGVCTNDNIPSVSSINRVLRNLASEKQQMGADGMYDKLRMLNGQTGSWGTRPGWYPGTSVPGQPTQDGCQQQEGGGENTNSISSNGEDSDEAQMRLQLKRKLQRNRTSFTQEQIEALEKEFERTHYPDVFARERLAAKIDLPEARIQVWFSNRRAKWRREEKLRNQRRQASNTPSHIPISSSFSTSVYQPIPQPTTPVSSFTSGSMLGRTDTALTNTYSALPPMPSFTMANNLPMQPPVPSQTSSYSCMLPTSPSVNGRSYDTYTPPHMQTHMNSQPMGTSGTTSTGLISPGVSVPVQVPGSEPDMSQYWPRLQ
Chain of Hepatocyte nuclear factor 6 (Homo sapiens) (Q9UBC0 whole entry, looked up, the tested form may be a part): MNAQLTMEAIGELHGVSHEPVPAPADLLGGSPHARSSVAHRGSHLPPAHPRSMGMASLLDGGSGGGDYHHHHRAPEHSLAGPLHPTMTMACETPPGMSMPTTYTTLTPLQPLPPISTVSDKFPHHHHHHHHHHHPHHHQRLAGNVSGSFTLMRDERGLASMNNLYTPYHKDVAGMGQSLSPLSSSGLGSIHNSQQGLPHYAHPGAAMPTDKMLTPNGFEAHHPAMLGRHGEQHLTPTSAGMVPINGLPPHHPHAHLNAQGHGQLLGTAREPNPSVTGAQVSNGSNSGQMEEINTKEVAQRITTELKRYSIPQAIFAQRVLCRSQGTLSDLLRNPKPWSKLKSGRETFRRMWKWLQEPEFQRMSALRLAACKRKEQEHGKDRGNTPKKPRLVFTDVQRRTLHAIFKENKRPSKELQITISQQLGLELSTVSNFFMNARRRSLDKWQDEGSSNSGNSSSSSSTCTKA
Chain of Signal transducer and activator of transcription 3 (Homo sapiens) (P40763 whole entry, looked up): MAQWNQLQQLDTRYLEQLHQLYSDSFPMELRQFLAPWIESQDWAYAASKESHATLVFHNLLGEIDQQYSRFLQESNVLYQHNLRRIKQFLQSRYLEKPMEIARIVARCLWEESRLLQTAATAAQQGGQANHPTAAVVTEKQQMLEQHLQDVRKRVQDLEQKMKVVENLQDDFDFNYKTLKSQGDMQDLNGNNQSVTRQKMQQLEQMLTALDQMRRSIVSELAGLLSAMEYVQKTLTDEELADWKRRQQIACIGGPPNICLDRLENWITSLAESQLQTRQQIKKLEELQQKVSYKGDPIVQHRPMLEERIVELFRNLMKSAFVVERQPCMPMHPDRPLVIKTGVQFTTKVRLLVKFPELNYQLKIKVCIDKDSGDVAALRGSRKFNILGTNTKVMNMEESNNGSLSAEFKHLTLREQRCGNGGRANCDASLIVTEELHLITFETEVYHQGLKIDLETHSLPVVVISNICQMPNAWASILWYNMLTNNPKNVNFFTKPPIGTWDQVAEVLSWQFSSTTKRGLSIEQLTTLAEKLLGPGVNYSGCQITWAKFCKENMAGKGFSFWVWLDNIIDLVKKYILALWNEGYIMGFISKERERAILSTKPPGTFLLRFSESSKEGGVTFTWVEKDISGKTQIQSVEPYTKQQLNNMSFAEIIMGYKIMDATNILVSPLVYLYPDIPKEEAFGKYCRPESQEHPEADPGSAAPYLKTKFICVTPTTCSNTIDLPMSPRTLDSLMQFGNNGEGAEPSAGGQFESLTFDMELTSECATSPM

Broadly, the AC50 is the midpoint of the concentration-response curve, whichever way the signal moves. On to `[Cl-].[Cl-].[Hg+2]`, for which the molecule was classed as inactive in [1], in test [2], in test [4], in test [5], in [6] and in test [7]. Moreover, the molecule was classed as inactive in [8], in [9], in test [10], in test [11], in test [13] and in test [14]. Further, the molecule was called inactive in test [15]. The AC50 in test [3] is 33.4 µM (active); in [12], 51 µM (active).

`ClC1=C(Cl)[C@]2(Cl)[C@H]3[C@H]([C@@H]4C=C[C@H]3C4)[C@@]1(Cl)C2(Cl)Cl`: the molecule was classed as inactive in [16], in [1], in test [2], in test [3], in [4] and in test [5]. The result in test [17], in [7], in [10], in [11], in [12] and in [14] was inactive. Moreover, the call in [15] was inactive. Besides, the AC50 in [6] is 33.4 µM (active); in [8] it was 2.06 µM (active); in test [9], 25.2 µM (active).

Take `Oc1ccc2ccc3cccc4ccc1c2c34`: the result in [16], in test [1], in test [2], in [4], in test [5] and in test [6] was inactive. Moreover, the result in test [17], in test [9], in [10], in test [11], in [12] and in [13] was inactive. In addition, the outcome in test [14] and in test [15] was inactive. In addition, the AC50 in test [3] is 0.00117 µM (active); in [8], 13 µM (active).

For `c1ccc2c(c1)oc1ccccc12`, the molecule was called inactive in [16], in test [1], in test [2], in [3], in [4] and in test [5]. The molecule was called inactive in test [6], in test [17], in test [7], in test [8], in [10] and in test [11]. Besides, the outcome in test [12], in test [14] and in [15] was inactive.

For the molecule `C[N+](C)(C)CC1CO1` (stereo unspecified), the molecule was called inactive in [1], in [2], in test [18], in [3], in [4] and in test [5]. Moreover, the molecule was classed as inactive in [6], in test [8], in test [19], in [9], in [10] and in test [11]. Moreover, the molecule was called inactive in test [12], in [14] and in [15].

Regarding `c1ccc(C2CO2)cc1` (stereo unspecified), the outcome in test [16], in [1], in test [2], in test [3], in test [4] and in test [5] was inactive. In addition, the molecule was classed as inactive in test [6], in test [7], in test [19], in test [9], in test [10] and in test [11]. In addition, the molecule was classed as inactive in test [12], in test [14] and in [15]. Also, the AC50 in test [8] was 34.8 µM (active).

As for `Clc1ccc(Cl)c(Cl)c1`, the result in test [1], in [2], in test [3], in [4], in test [6] and in test [17] was inactive. For the same molecule, the call in [9], in test [10], in test [11], in test [12], in test [14] and in test [15] was inactive. In [8], the AC50 is 58.4 µM (active).
